In the library only some 1.4% were active in any assay of this set; here they are far more common.
GLD-1 RNA inh – GLD-1/TGE RNA complex disruptors, primary screen, biochemical, fluorescence polarization. AID 2280, 2010. 320,000 compounds, 0.44% hits. inhibition, % at 5.96 µM. purified GLD-1 + fluorescein TGE RNA;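 active means percent inhibition above a per-plate cutoff, the plate mean of test compounds plus 3 SD, cut at about 30% in these data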;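 further: 0% = DMSO wells with GLD-1 and probe and 100% = wells lacking GLD-1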
MEX-5 binding – MEX-5 zinc finger RNA-binding disruptors – biochemical, C. elegans, fluorescence polarization, MLPCN library, primary screen | Zinc finger protein mex-5 (Caenorhabditis elegans), Q9XUB2 | MEX-5/FITC-TCR2 RNA binding; hits give low values | activity score (negative = inhibition of binding), % at 10 µM | 300,000 compounds, 0.38% hits;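 active means inhibition past about -25% in most replicates, and total fluorescence under double the plate's negative control median, limit read from the data; inconclusive means replicates evenly split on the limit, or fluorescence at least double controls; inactive means too little inhibition in most replicates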;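 further: 0% = DMSO and -100% = 5 µM competing unlabeled TCR2 RNA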
Target sequence (Q9XUB2 whole entry, looked up): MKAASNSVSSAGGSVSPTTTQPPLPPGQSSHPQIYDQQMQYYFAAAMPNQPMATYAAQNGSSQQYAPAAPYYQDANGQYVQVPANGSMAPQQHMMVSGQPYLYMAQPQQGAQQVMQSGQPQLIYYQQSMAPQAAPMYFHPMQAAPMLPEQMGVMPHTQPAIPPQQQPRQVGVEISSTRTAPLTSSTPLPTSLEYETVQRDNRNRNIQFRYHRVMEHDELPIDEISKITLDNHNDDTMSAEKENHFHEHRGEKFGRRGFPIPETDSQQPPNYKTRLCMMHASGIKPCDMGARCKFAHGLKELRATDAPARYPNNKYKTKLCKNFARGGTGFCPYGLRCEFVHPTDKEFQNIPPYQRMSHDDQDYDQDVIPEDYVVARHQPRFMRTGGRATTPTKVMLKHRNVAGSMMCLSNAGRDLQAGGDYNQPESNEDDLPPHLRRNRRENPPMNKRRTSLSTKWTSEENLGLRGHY
MCL1 BIM primary – inhibitors of MCL1 binding to BIM-BH3, primary screen, biochemical, fluorescence polarization. AID 2057, 2009. GST-MCL1 / FITC-Bim-BH3 fluorescence polarization. Induced myeloid leukemia cell differentiation protein Mcl-1 (Homo sapiens), Q07820. 320,000 compounds, 0.68% hits. inhibition, % at 10.9 µM;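 active means inhibition above the mean inhibition of all tested compounds plus 3 SD, set per campaign, cut at about 40% in these data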;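 further: 0% = DMSO wells and 100% = unlabeled Bim-BH3 peptide control; higher means more loss of mP so more displacement of Bim peptide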
Bcl-xL primary – inhibitors of human Bcl-xL, primary screen, biochemical, fluorescence polarization, HTS; Bcl-2-like protein 1 (Homo sapiens), Q07817; GST-Bcl-xL / FITC-Bim BH3 peptide fluorescence polarization; inhibition, % at 10.9 µM; 320,000 compounds, 0.7% hits;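 active means inhibition above the mean of all tested compounds plus 3 SD, cutoff set per campaign, cut at about 30% in these data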;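 further: 0% = DMSO wells and 100% = unlabeled Bim-BH3 peptide competitor; inhibitors lower millipolarization by displacing the labeled peptide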
Target sequence (Q07817 whole entry, looked up): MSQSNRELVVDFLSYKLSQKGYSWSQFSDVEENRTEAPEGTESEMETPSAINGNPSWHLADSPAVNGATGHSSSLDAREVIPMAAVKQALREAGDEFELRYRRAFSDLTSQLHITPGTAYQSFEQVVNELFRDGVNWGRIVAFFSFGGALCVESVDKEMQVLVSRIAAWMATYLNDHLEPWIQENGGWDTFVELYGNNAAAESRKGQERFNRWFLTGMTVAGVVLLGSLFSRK
eLon inh – inhibitors of E. coli Lon protease, primary screen, biochemical, fluorescence polarization. purified E. coli Lon protease. inhibition, % at 7.94 µM. 360,000 compounds, 0.42% hits; in the data active means inhibition above about 13%, passing the limit was not always enough;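 further: 0% = enzyme with probe and DMSO and 100% = no enzyme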
BCLXL inh confirm – Bcl-xL inhibitors blocking Bim BH3 binding, confirmation, counter-screen for MCL1 inhibitor project, biochemical, fluorescence polarization; GST-Bcl-xL / FITC-Bim BH3 peptide FP binding; shares compounds with MCL1 BIM primary; 1,700 compounds, 54% hits; AID 2166, 2009; inhibition, % at 10.9 µM;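 active means inhibition above a cutoff equal to the mean inhibition of all tested compounds plus 3 SD, cut at about 30% in these data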;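 further: 0% = DMSO wells and 100% = unlabeled Bim BH3 control peptide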
MCL1 BIM confirm – inhibitors of MCL1 binding to BIM-BH3, confirmation, biochemical, fluorescence polarization, triplicate; shares compounds with MCL1 BIM primary; GST-MCL1 / FITC-Bim-BH3 fluorescence polarization; inhibition, % at 10.9 µM; 1,700 compounds, 61% hits; AID 2168, 2009;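 active means inhibition above the average of all tested compounds plus 3 SD, cut at about 40% in these data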;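 further: 0% = DMSO wells and 100% = unlabeled Bim-BH3 control peptide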
Starred values were filed as active, the others as inactive; ? = inconclusive; nt = no result given; + = active, no number.

SMILES | GLD-1 RNA inh | MEX-5 binding | MCL1 BIM primary | Bcl-xL primary | eLon inh | BCLXL inh confirm | MCL1 BIM confirm
CC1CCCC(N2CCN(C(=O)c3ccc([N+](=O)[O-])cc3)CC2)C1 (configuration not stated) | nt | 1.2 | nt | nt | -2.7 | nt | nt
COc1ccccc1N(CC(=O)NC1CCCC1)C(=O)c1csnn1 | -2.5 | 0.8 | 69.3* | 2.9 | 5.4 | 7.1 | 2.5
C/C(=C\c1ccccc1)C1Nc2cccc3cccc(c23)N1 | 10.8 | nt | 40.6* | 25.4 | nt | 19.8 | 20.1
CC(C)(C)OC(=O)NCCCCC1=CC2=CC(=O)C(C)(OC(=O)c3cnc4ccccc4n3)C(=O)C2=CO1 (configuration not stated) | 89.4* | -28.3* | 58.1* | 59.2* | nt | 38.9* | 52.2*
CC(C)NC(=O)CN(C(=O)CCC(=O)Nc1nccs1)c1ccc(C(C)C)cc1 | 7.3 | 1.5 | 7.0 | 4.0 | 5.9 | nt | nt
COc1c(CC=C(C)C)cc(C2CC(=O)c3c(O)cc(O)cc3O2)c(CC=C(C)C)c1O (configuration not stated) | 8.0 | -1.5 | 2.5 | 3.9 | nt | nt | nt
COc1ccccc1C(=O)NC(=O)COC(=O)c1ccc(Cl)nc1 | 8.1 | 0.7 | 10.6 | 5.1 | -1.5 | nt | nt
COCCNC(=O)C1CC(=O)N(c2ccc(OC)cc2)C1c1ccc(OC)cc1 (configuration not stated) | -9.4 | 1.1 | 9.1 | 8.8 | 4.6 | nt | nt
CCCc1nc(SC2CCCC2)c2c(=O)n(C)c(=O)n(C)c2n1 | 3.3 | -1.9 | + | 0.9 | 5.3 | 4.1 | 5.4
Oc1oc(-c2ccc(Br)cc2)nc1/C=N/c1ccccn1 | 2.1 | -2.1 | 68.8* | 2.8 | -2.0 | 4.8 | 4.3
CC1(C)CC(=O)C2=C(C1)Nc1ccccc1N=C2 | 63.5* | -16.0 | 106.0* | 91.0* | nt | 28.6 | 27.2
Cc1cc(=O)oc2c3c4c(cc12)OCCN4CCC3 | -6.6 | -15.3 | 64.0* | 59.5* | -9.3 | 46.5* | 40.8*
COC(=O)c1ccc(NC(=O)CSc2ccccn2)cc1 | 8.8 | -1.1 | -8.0 | -4.5 | -7.5 | nt | nt
Cc1ccccc1NC(=O)CSc1ccsc1[N+](=O)[O-] | 3.6 | -1.0 | 67.1* | 18.3 | -1.1 | 32.0* | 89.9*
O=C(CSc1ccc(-c2ccco2)nn1)c1ccccc1 | 2.7 | 0.8 | 41.7* | 22.1 | 3.6 | 21.0 | 24.4
COc1ccc(OC)c(NC(=O)C2CCCN(S(=O)(=O)c3c(C)noc3C)C2)c1 (configuration not stated) | 1.1 | -3.6 | -2.9 | 5.6 | 0.3 | nt | nt
COc1ccccc1NC(=O)N1CCc2[nH]c3ccc(F)cc3c2C1 | 50.5* | -2.0 | 49.6* | 52.3* | 4.3 | 14.1 | 20.4
CC1(O)C(=O)C=C2C=C(c3ccc(C#N)cc3)OC=C2C1=O (configuration not stated) | 8.1 | 1.5 | 47.2* | 8.3 | nt | 13.1 | 40.3*
CN(c1ncc(C(F)(F)F)cc1Cl)N1C(=O)c2cccc(N)c2C1=O | 84.2* | -0.6 | 62.0* | 58.7* | 2.9 | 47.4* | 65.6*
CCOc1ccccc1CN1CCCC(C(=O)Nc2cccc(-n3cccn3)c2)C1 (configuration not stated) | 0.9 | -1.8 | 3.0 | 0.9 | -0.9 | nt | nt
CNc1ccc(Br)cc(C(=O)/C=C/c2ccc3c(c2)OCO3)c1=O | 14.8 | -3.3 | 49.5* | 27.3 | -14.6 | -4.0 | -19.5
CCc1ccc[n+](-c2nc3ccccc3nc2C(=C=[N-])C#N)c1 | 50.2* | -13.4 | 84.2* | 87.7* | -24.9 | 21.0 | 27.0
CC(=O)NN1C(=O)/C(=C\c2ccc(Br)o2)SC1=S | 7.8 | -0.9 | 70.9* | 33.4* | 5.0 | 12.7 | 18.3
CCCS(=O)(=O)c1c(S(=O)(=O)CCC)c2c(N)cccn2c1C(=O)c1ccccc1 | 18.1 | -2.5 | -4.8 | 8.3 | -13.7 | nt | nt
COc1ccc(NC(=O)CCl)cn1 | 81.7* | -60.4* | 111.5* | 105.1* | nt | 84.5* | 114.9*
SMILES | GLD-1 RNA inh | MEX-5 binding | MCL1 BIM primary | Bcl-xL primary | eLon inh | BCLXL inh confirm | MCL1 BIM confirm
CC(c1ccco1)N(C(=O)c1ccc(Cl)s1)c1ccccn1 (configuration not stated) | 3.7 | 2.9 | 1.5 | 3.8 | nt | nt | nt
CN1CCC[C@H]1CCNc1ccc2c(=O)c3ccccc3n(C)c2c1 | nt | nt | nt | nt | -3.5 | nt | nt
COc1ccc(/C=C2\SC(=O)NC2=S)cc1OC | 99.6* | -36.4* | 122.1* | 101.9* | 23.7 | 38.1* | 36.0
O=C1CCCC2=C1C(c1cccs1)Nc1ccc3ncccc3c12 (configuration not stated) | 3.9 | -0.8 | 12.5 | 4.9 | -12.2 | nt | nt
O=C(COc1ncnc2ccccc12)Nc1cc(S(=O)(=O)N2CCOCC2)ccc1Cl | 1.1 | -1.7 | -3.9 | 1.8 | 1.7 | nt | nt
CN(C)CCN(C)C1CN(Cc2ccccc2)S(=O)(=O)C1 (configuration not stated) | nt | nt | nt | nt | 3.0 | nt | nt
N=C1/C(=C/c2cccn2Cc2ccc(Cl)cc2)C(=O)N=C2SC=CN12 | -1.2 | -3.0 | 4.0 | -3.0 | -6.2 | nt | nt
COc1cccc(OC)c1OCC(O)CN1CCN(c2ccc(F)cc2)CC1 (configuration not stated) | -0.6 | 2.1 | 1.7 | -1.9 | 7.4 | nt | nt
O=C(NCCO)c1ccc(Cl)c(Cl)c1 | 0.5 | 1.1 | 7.3 | 3.1 | -0.2 | nt | nt
CCOC(=O)c1c[nH]c2nc(C)ccc2c1=O | 61.2* | -47.0* | 84.8* | 78.3* | 15.3 | 70.1* | 89.3*
O=C(O)COc1ccccc1/C=N/Nc1ccc(S(=O)(=O)Nc2ccc(Cl)cc2)cc1[N+](=O)[O-] | 0.0 | -1.6 | 10.5 | 14.4 | -4.2 | nt | nt
CCN(CC)S(=O)(=O)c1ccc2c(c1)nc(CCC(=O)Nc1ccc3c(c1)OCO3)n2CC | 1.8 | 2.8 | 8.4 | 0.8 | -2.6 | nt | nt
CCN(CC)Cc1c(O)ccc2c1O/C(=C\C=C\c1ccccc1)C2=O | 12.0 | -7.2 | 19.3 | 27.3 | -77.1 | nt | nt
O=C1CCc2cc(S(=O)(=O)N3CCN(c4cccc(Cl)c4)CC3)ccc2N1 | 6.4 | 1.9 | -3.0 | 3.7 | -12.2 | nt | nt
CN(c1ccc(OCC(=O)NCc2cccnc2)cc1)S(=O)(=O)c1ccc(Cl)cc1 | 6.5 | 3.4 | -2.3 | 3.4 | 1.8 | nt | nt
COC(=O)c1cc(S(=O)(=O)NCC2CCN(Cc3cccc(Cl)c3)CC2)c[nH]1 | -5.5 | 2.6 | 4.0 | 6.7 | -2.3 | nt | nt
